The values below come from PubChem BioAssay (EPA / NIEHS).

Read-out in test [1]: Tumor necrosis factor receptor superfamily member 6 (Homo sapiens) (UniProt P25445)
The experiment in a line: LTEA_HepaRG_FAS: Life Technologies and Expression Analysis (LTEA) Assay for Fas cell surface death receptor (FAS) using HepaRG (AID 2283447). The following applies: mRNA level, 48 h; actives raise or lower the signal. Put shortly:
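Differentiated HepaRG cells in serum-free induction medium were exposed 48 h to 8 half-log concentrations up to 100 uM in 0.5% DMSO, in duplicate. FAS mRNA was measured by qRT-PCR normalised to ACTB, GAPDH and POLR2A; bidirectional fit versus DMSO.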

Read-out in test [2]: Fatty acid synthase (Homo sapiens) (UniProt P49327)
The test is described as follows: LTEA_HepaRG_FASN: Life Technologies and Expression Analysis (LTEA) Assay for Fatty Acid Synthase (FASN) using HepaRG (AID 2283448). The following applies: mRNA level, 48 h; actives raise or lower the signal. In outline:
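Transcript-level assay: HepaRG liver cells are treated for 48 h across an eight-point range topping at 100 uM, and FASN mRNA, normalized to three housekeeping genes, is compared with DMSO controls in both directions.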

Read-out in test [3]: Cyclin D2 (CCND2), CCND2 (gene 894)
The test is described as follows: LTEA_HepaRG_CCND2: Life Technologies and Expression Analysis (LTEA) Assay for Cyclin D2 (CCND2) using HepaRG (AID 2283449).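 Note: CCND2 transcript measured by TaqMan qRT-PCR and normalised to three housekeeping genes.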 The settings on record: mRNA level, 48 h; actives raise or lower the signal. In outline:
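Chemicals in 0.5% DMSO, eight half-log concentrations from 100 uM top, were applied in duplicate for 48 h to human HepaRG cells in serum-free induction medium. CCND2 mRNA by TaqMan qRT-PCR, normalised to ACTB/GAPDH/POLR2A; bidirectional fit versus DMSO.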

Read-out in test [4]: Cyclin Dependent Kinase Inhibitor 1A (CDKN1A), CDKN1A (gene 1026)
The experiment in a line: LTEA_HepaRG_CDKN1A: Life Technologies and Expression Analysis (LTEA) Assay for Cyclin Dependent Kinase Inhibitor 1A (CDKN1A) using HepaRG (AID 2283450). The following applies: mRNA level, 48 h; actives raise or lower the signal. In outline:
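Differentiated human HepaRG cells, pre-cultured 48 h, were exposed in duplicate for 48 h in serum-free induction medium to eight half-log concentrations up to 100 uM (0.5% DMSO). CDKN1A mRNA was measured by qRT-PCR, normalized to ACTB/GAPDH/POLR2A, bidirectionally fitted versus DMSO.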

Read-out in test [5]: catalase (CAT), CAT (gene 847)
The test is described as follows: LTEA_HepaRG_CAT: Life Technologies and Expression Analysis (LTEA) Assay for catalase (CAT) using HepaRG (AID 2283452). The following applies: mRNA level, 48 h; actives raise or lower the signal. Put shortly: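 HepaRG cells in serum-free induction medium, 0.5% DMSO vehicle, exposed 48 h in duplicate over 8 half-log concentrations from 100 uM. CAT mRNA measured by qRT-PCR, normalized to ACTB, GAPDH, POLR2A; bidirectional fit versus DMSO.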

Read-out in test [6]: flavin-containing dimethylaniline monooxygenases 3 (FMO3), FMO3 (gene 2328)
The experiment in a line: LTEA_HepaRG_FMO3: Life Technologies and Expression Analysis (LTEA) Assay for flavin-containing dimethylaniline monooxygenases 3 (FMO3) using HepaRG (AID 2283453). The following applies: mRNA level, 48 h; actives raise or lower the signal. In outline: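 HepaRG, 48 h exposure, 8-pt half-log series from 100 uM, 0.5% DMSO vehicle, duplicates; FMO3 transcript by Fluidigm TaqMan qRT-PCR, housekeeping-normalized; gain/loss fit vs DMSO.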

Read-out in test [7]: Cytochrome P450 (CYP1A1), CYP1A1 (gene 1543)
The test is described as follows: LTEA_HepaRG_CYP1A1: Life Technologies and Expression Analysis (LTEA) Assay for Cytochrome P450 (CYP1A1) using HepaRG (AID 2283454). The settings on record: mRNA level, 48 h; actives raise or lower the signal. Put shortly: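 Differentiated HepaRG cells in serum-free induction medium were exposed in duplicate for 48 h to eight half-log concentrations up to 100 uM in 0.5% DMSO. CYP1A1 mRNA was quantified by TaqMan qRT-PCR, normalized to ACTB, GAPDH and POLR2A.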

Read-out in test [8]: CFLAR gene, CFLAR (gene 8837)
The test is described as follows: LTEA_HepaRG_CFLAR: Life Technologies and Expression Analysis (LTEA) Assay for CFLAR gene using HepaRG (AID 2283455). The following applies: mRNA level, 48 h; actives raise or lower the signal. Put shortly: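 Differentiated HepaRG cells in serum-free induction medium were exposed 48 h in duplicate to eight half-log concentrations up to 100 uM in 0.5% DMSO; mRNA measured by TaqMan qRT-PCR, normalized to ACTB, GAPDH, POLR2A; bidirectional fitting versus DMSO.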

Read-out in test [9]: Forkhead box O1 (FOXO1), FOXO1 (gene 2308)
The test is described as follows: LTEA_HepaRG_FOXO1: Life Technologies and Expression Analysis (LTEA) Assay for Forkhead box O1 (FOXO1) using HepaRG (AID 2283456). The following applies: mRNA level, 48 h; actives raise or lower the signal. Put shortly:
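Differentiated HepaRG cells, in serum-free induction medium with 0.5% DMSO, exposed 48 h in duplicate to 8-point half-log series from 100 uM. FOXO1 mRNA measured by TaqMan qRT-PCR, normalized to ACTB, GAPDH, POLR2A; bidirectional fit versus DMSO.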

Read-out in test [10]: growth arrest and DNA damage 45 (GADD45A), GADD45A (gene 1647)
The test is described as follows: LTEA_HepaRG_GADD45A: Life Technologies and Expression Analysis (LTEA) Assay for growth arrest and DNA damage 45 (GADD45A) using HepaRG (AID 2283458). The settings on record: mRNA level, 48 h; actives raise or lower the signal. In outline:
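Human HepaRG liver cells are treated in duplicate for 48 h with chemicals in 0.5% DMSO, highest concentration 100 uM. Expression is read by qRT-PCR and analyzed in both directions against vehicle.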

Read-out in test [11]: Forkhead box O3 (FOXO3), FOXO3 (gene 2309)
The test is described as follows: LTEA_HepaRG_FOXO3: Life Technologies and Expression Analysis (LTEA) Assay for Forkhead box O3 (FOXO3) using HepaRG (AID 2283459). The following applies: mRNA level, 48 h; actives raise or lower the signal. In outline:
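Differentiated human HepaRG cells, 48 h post-plating, exposed in duplicate for 48 h in serum-free induction medium; 8-point half-log series from 100 uM in 0.5% DMSO. FOXO3 mRNA by TaqMan qRT-PCR, normalized to ACTB/GAPDH/POLR2A; bidirectional fit versus DMSO.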

Read-out in test [12]: ABC Transporter (ABCB1), ABCB1 (gene 5243)
The experiment in a line: LTEA_HepaRG_ABCB1: Life Technologies and Expression Analysis (LTEA) Assay for ABC Transporter (ABCB1) using HepaRG (AID 2283460). The settings on record: mRNA level, 48 h; actives raise or lower the signal. In outline:
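HepaRG cells exposed in duplicate for 48 h in serum-free induction medium to eight half-log concentrations up to 100 uM in 0.5% DMSO. ABCB1 mRNA quantified by qRT-PCR, normalised to ACTB, GAPDH and POLR2A; fitted bidirectionally versus DMSO.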

Read-out in test [13]: growth arrest and DNA damage 45 (GADD45B), GADD45B (gene 4616)
The test is described as follows: LTEA_HepaRG_GADD45B: Life Technologies and Expression Analysis (LTEA) Assay for growth arrest and DNA damage 45 (GADD45B) using HepaRG (AID 2283461). The settings on record: mRNA level, 48 h; actives raise or lower the signal. In outline: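 Differentiated HepaRG cells, plated 48 h then switched to serum-free induction medium, were exposed 48 h in duplicate to eight half-log concentrations from 100 uM in 0.5% DMSO; mRNA quantified by qRT-PCR, normalized to ACTB/GAPDH/POLR2A, bidirectional fit versus DMSO.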

Read-out in test [14]: ABC Transporter (ABCC3), ABCC3 (gene 8714)
The test is described as follows: LTEA_HepaRG_ABCC3: Life Technologies and Expression Analysis (LTEA) Assay for ABC Transporter (ABCC3) using HepaRG (AID 2283462). The settings on record: mRNA level, 48 h; actives raise or lower the signal. Put shortly:
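HepaRG cells in serum-free induction medium were exposed for 48 h in duplicate to 8-point half-log concentrations topping at 100 uM in 0.5% DMSO. ABCC3 mRNA was measured by qRT-PCR normalized to ACTB, GAPDH and POLR2A, with bidirectional fitting versus DMSO.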

The nature of test [15]: CEETOX_H295R_PROG: CeeTox H295R High-throughput Steroidogenesis Assay for Progesterone (PROG) (AID 2283442). The following applies: actives raise or lower the signal. Put shortly:
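H295R human adrenal cells were prestimulated with 10 uM forskolin for 48 h, then exposed to test chemical (0.1% DMSO final) for 48 h. Medium progesterone was MTBE-extracted and quantified by HPLC-MS/MS, with bidirectional fitting against DMSO.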

A short description of test [16]: CEETOX_H295R_ESTRADIOL: CeeTox H295R High-throughput Steroidogenesis Assay for Estradiol (AID 2283440).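 Note: estradiol secreted into medium quantified by LC-MS/MS after dansyl derivatisation.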 The settings on record: actives raise or lower the signal. Put shortly: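 H295R adrenocortical cells were prestimulated with 10 uM forskolin for 48 h, then exposed to test chemical in 0.1% DMSO for 48 h. Medium estradiol was extracted with MTBE, dansyl-derivatized and quantified by HPLC-MS/MS; bidirectional fit versus DMSO.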

A short description of test [17]: CEETOX_H295R_ESTRONE: CeeTox H295R High-throughput Steroidogenesis Assay for Estrone (AID 2283441).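 Note: estrone secreted into medium measured by LC-MS/MS after dansyl derivatization.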 The following applies: actives raise or lower the signal. Put shortly:
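H295R cells; 48 h forskolin (10 uM) prestimulation; 48 h compound exposure, 0.1% DMSO final. Medium estrone: MTBE extraction, dansyl derivatization, HPLC-MS/MS. Bidirectional fit vs DMSO.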

Where “and” joins values, the source holds several entries; their conditions need not be identical. Equal values may be shown once. A structure can be active in one record and inactive in another. Calls of active or inactive are those of the source. Rule for the calls: active = hit-call score of the fitted dose curve at least 0.9, where 1 is the maximum; inactive = score below 0.9.

Fatty acid synthase (Homo sapiens), sequence (P49327 whole entry, looked up): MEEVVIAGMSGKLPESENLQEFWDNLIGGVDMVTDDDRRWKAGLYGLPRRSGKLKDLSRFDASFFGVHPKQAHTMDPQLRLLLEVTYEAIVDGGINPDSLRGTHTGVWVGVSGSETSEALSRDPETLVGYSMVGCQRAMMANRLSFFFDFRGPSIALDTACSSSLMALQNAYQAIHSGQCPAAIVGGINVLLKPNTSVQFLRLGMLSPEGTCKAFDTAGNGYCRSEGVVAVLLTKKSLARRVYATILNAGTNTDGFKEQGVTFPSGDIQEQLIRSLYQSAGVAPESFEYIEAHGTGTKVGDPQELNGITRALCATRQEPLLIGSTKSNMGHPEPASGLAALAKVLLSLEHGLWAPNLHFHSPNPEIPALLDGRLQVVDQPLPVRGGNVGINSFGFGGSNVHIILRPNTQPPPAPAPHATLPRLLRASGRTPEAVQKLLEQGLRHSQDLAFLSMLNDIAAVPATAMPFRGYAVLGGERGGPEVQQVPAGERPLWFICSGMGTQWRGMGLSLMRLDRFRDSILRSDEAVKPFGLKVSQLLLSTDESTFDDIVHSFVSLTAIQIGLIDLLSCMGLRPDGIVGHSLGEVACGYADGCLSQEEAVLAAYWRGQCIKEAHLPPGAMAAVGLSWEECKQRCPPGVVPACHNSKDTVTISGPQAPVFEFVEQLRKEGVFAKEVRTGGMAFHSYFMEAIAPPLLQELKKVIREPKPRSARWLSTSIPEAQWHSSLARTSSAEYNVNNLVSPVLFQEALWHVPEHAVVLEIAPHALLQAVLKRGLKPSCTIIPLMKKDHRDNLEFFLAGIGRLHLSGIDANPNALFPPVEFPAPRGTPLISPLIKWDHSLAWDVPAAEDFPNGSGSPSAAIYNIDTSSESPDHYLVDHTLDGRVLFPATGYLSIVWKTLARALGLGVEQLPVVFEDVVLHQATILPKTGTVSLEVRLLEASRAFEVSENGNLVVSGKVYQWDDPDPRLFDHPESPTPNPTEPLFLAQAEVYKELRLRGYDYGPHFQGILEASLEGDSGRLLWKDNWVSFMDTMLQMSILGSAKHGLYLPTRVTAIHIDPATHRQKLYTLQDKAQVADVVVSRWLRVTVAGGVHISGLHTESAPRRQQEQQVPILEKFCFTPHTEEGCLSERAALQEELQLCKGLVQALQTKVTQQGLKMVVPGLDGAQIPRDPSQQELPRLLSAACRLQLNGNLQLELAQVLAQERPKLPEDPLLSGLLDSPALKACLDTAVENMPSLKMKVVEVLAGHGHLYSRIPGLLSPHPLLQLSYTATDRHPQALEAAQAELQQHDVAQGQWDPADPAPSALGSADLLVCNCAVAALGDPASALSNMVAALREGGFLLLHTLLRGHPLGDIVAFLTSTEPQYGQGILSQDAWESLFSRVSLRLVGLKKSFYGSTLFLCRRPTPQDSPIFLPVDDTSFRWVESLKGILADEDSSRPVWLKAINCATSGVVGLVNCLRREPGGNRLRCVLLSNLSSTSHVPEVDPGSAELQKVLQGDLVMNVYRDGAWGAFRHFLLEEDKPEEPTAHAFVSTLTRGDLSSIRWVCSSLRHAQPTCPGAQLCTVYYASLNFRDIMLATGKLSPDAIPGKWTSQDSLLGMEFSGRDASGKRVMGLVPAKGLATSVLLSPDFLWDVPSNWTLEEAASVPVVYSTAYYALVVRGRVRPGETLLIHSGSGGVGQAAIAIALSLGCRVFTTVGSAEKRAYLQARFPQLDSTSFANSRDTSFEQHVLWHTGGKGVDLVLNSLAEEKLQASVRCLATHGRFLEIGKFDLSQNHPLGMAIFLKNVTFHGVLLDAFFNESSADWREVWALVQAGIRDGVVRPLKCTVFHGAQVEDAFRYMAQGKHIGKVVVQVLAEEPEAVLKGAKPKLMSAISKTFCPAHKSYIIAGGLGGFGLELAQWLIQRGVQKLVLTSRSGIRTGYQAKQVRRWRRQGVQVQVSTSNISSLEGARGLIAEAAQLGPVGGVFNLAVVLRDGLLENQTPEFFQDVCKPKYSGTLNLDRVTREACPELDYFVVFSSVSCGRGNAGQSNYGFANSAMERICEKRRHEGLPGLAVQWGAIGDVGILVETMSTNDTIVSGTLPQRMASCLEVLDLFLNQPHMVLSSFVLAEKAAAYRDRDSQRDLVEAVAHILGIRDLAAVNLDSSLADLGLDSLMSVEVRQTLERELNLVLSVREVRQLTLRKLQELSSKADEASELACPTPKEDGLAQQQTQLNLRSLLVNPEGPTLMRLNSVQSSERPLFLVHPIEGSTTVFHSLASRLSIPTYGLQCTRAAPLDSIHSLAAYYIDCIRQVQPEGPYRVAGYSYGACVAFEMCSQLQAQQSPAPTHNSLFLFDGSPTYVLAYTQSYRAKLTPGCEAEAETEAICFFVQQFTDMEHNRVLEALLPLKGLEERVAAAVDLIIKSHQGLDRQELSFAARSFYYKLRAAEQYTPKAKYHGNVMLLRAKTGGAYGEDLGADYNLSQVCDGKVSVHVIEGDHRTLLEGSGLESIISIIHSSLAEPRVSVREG

As usually defined, the AC50 is the concentration giving half of the maximal activity seen. Take `CN1CSC(=S)N(C)C1`: the result in test [1], in test [2], in test [3], in test [4], in test [5] and in [6] was inactive. For the same molecule, the outcome in test [8], in test [9], in test [10], in test [11], in test [12] and in test [13] was inactive. Besides, the AC50 in test [7] is 28.4 µM (active).
In the case of `O=C(O)CCCOc1ccc(Cl)cc1Cl`, the call in [1], in test [2], in test [3], in test [4], in [5] and in test [6] was inactive. The molecule was called inactive in test [8], in test [9], in [10], in test [11], in [12] and in test [13]. Also, the AC50 in test [7] is 50.8 µM (active).
As for `O=C(Nc1ccccc1)Nc1cnns1`, the outcome in test [1], in [4], in [8], in test [9], in test [10] and in test [11] was inactive. Also, the outcome in test [12] and in test [13] was inactive. For the same molecule, the AC50 in [2] was 72.7 µM (active); in test [5] it was 50 µM (active); in test [6] it was 73.5 µM (active); in test [7] it was 73.6 µM (active).
Regarding `CC1(c2ccc(Oc3ccccc3)cc2)OC(=O)N(Nc2ccccc2)C1=O` (configuration not stated), the AC50 is 1.02 µM (active) in test [1]; 42.4 µM (active) in test [2]; 9.7 µM (active) in test [4]; 12.7 µM (active) in test [5]; 24.4 µM (active) in [6]; 14.1 µM (active) in [7]. The AC50 in test [9] is 50.2 µM (active); in test [10] it was 13 µM (active); in [11], 4.78 µM (active). For the same molecule, the molecule was classed as inactive in [8], in [12] and in test [13].
Take `O=S(=O)(O)C(F)(F)C(F)(F)C(F)(F)C(F)(F)C(F)(F)C(F)(F)C(F)(F)C(F)(F)F`: the molecule was called inactive in [1], in test [3], in [4], in [5], in [7] and in test [8]. Also, the molecule was called inactive in [9], in test [10], in test [11], in test [12], in test [13] and in test [14]. In addition, the AC50 in test [2] was 81.5 µM (active) and 71.8 µM (active) and 73.8 µM (active); in test [5], 84 µM (active); in test [7], 22.6 µM (active); in test [8], 13.2 µM (active); in test [9], 13.3 µM (active).
On to `CC(C)(C)C(O)C(Oc1ccc(Cl)cc1)n1cncn1` (configuration not stated), for which the molecule was called inactive in test [15], in [1], in test [3], in test [4], in test [5] and in [6]. Also, the molecule was classed as inactive in test [8], in test [9], in test [10], in test [11] and in test [13]. Also, the AC50 was 32.7 µM (active) and 50 µM (active) and 27.9 µM (active) in [2]; 23.1 µM (active) and 18.4 µM (active) and 22 µM (active) in test [7]; 4.64 µM (active) and 7.44 µM (active) and 3.5 µM (active) in test [12].
Take `O=C1c2ccccc2C(=O)N1SC(Cl)(Cl)Cl`: the outcome in [16], in test [17], in [15], in test [1], in test [2] and in test [3] was inactive. Further, the molecule was called inactive in test [4], in test [5], in [6], in test [7], in test [8] and in [9]. The result in test [10], in test [11], in [12] and in [13] was inactive.
